Assay results as given in PubChem BioAssay (NCATS).
Several values for one entry are separate records, joined by “and”; a condition that tells them apart may be missing. Identical values can stand only once. Inconclusive results are not listed. The source holds several records for some structures; these can differ, active in one and inactive in another. Activity calls are given as the source filed them. Unless noted, the call rests on the fitted dose curve; in most records, active means well fitted curve in the direction sought with a large enough effect; inconclusive means small, poorly fitted or top-dose-only effect, or another doubt; inactive means no such curve, though single readings can be large; an effect the other way counts as inactive or inconclusive.

Key:
[1] = P-glycoprotein substrates identified in KB-3-1 adenocarcinoma cell line, qHTS therapeutic library screen (AID 1346986); details: KB-3-1 parental cells viability, CellTiter-Glo, 72 h; at 44.5 µM (top of the series); further: nearly all actives have a fitted effect of over 60% in size
Method in brief: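 Viability read by CellTiter-Glo after 72 h compound exposure in dose-response of KB-3-1 and KB-8-5-11 (P-gp-high) cells. Hits needed AC50 < 10 uM, >50% maximum response and curve class -1.1 to -2.4. Cherry-picks retested ± tariquidar, including pcDNA/MDR-19 HEK-293 pair.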

[2] = P-glycoprotein substrates identified in KB-8-5-11 adenocarcinoma cell line, qHTS therapeutic library screen (AID 1346987); further: nearly all actives have a fitted effect of over 65% in size; further: potency means the concentration at half of the fitted maximal effect
Method in brief: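 Compounds are pinned in dose-response onto KB-8-5-11 cells (500 cells/well, colchicine-free medium) and left 72 h at 37 degree C. CellTiter-Glo luminescence then yields AC50 values.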

[3] = Natriuretic polypeptide receptor (hNpr1) antagonism - Pilot counterscreen GloSensor control cell line (AID 1347045; calls by dose curve)
Method in brief: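 Control counterscreen: luciferase cGMP-biosensor HEK293 cells (no Npr1) received compound for 30 min at room temperature after GloSensor substrate loading. Luminescence was measured before and 20 min after soluble guanylyl cyclase activation by 50 uM nitroprusside.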

[4] = biological target: Atrial natriuretic peptide receptor 1 (Homo sapiens) (UniProt P16066); test: Natriuretic polypeptide receptor (hNpr1) antagonism - Pilot screen (AID 1347049; calls by dose curve;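 further: HEK293 cells with hNpr1 and GloSensor cGMP luciferase stimulated by 0.1 nM hNppA; agonist-evoked cGMP luminescence read 20 min after hNppA addition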)
Chain of Atrial natriuretic peptide receptor 1 (Homo sapiens) (P16066 whole entry, looked up): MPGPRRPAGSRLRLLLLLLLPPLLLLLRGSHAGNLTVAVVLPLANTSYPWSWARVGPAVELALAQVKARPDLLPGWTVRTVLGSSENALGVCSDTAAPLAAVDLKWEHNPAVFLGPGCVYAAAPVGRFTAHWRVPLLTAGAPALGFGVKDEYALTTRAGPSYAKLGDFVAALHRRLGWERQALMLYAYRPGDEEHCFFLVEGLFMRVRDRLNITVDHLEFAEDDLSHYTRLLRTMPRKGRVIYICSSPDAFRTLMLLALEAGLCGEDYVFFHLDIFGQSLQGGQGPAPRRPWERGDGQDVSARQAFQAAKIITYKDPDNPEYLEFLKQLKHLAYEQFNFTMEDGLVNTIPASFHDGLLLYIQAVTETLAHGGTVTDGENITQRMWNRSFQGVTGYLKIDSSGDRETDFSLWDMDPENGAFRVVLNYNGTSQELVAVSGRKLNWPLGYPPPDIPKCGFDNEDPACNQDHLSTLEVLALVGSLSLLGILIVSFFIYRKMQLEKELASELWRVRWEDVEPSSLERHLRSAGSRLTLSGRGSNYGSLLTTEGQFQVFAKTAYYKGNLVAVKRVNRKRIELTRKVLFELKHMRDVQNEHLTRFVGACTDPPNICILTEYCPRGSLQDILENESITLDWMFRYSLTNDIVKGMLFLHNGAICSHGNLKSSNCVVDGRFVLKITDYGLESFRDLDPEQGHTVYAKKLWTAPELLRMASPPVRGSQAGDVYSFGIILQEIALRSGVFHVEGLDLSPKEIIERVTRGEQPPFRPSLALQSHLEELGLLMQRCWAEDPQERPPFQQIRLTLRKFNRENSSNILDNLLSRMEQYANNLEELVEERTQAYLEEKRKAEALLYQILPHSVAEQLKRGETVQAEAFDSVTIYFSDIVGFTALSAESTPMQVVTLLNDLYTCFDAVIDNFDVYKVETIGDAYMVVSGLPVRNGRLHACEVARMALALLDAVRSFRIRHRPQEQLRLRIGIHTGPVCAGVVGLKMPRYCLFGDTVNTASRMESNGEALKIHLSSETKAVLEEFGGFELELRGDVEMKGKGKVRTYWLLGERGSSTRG
Method in brief: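 Receptor antagonism read as cGMP-dependent luminescence in hNpr1/pGS-40F HEK293 cells: pre-read after 30 min compound exposure, post-read 20 min after hNppA agonist at 0.1 nM final, all at room temperature, protected from light; A-71915 titration as control.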

[5] = biological target: Atrial natriuretic peptide receptor 2 (Homo sapiens) (UniProt P20594); test: Natriuretic polypeptide receptor (hNpr2) antagonism - Pilot subtype selectivity assay (AID 1347050; calls by dose curve)
Chain of Atrial natriuretic peptide receptor 2 (Homo sapiens) (P20594 whole entry, looked up): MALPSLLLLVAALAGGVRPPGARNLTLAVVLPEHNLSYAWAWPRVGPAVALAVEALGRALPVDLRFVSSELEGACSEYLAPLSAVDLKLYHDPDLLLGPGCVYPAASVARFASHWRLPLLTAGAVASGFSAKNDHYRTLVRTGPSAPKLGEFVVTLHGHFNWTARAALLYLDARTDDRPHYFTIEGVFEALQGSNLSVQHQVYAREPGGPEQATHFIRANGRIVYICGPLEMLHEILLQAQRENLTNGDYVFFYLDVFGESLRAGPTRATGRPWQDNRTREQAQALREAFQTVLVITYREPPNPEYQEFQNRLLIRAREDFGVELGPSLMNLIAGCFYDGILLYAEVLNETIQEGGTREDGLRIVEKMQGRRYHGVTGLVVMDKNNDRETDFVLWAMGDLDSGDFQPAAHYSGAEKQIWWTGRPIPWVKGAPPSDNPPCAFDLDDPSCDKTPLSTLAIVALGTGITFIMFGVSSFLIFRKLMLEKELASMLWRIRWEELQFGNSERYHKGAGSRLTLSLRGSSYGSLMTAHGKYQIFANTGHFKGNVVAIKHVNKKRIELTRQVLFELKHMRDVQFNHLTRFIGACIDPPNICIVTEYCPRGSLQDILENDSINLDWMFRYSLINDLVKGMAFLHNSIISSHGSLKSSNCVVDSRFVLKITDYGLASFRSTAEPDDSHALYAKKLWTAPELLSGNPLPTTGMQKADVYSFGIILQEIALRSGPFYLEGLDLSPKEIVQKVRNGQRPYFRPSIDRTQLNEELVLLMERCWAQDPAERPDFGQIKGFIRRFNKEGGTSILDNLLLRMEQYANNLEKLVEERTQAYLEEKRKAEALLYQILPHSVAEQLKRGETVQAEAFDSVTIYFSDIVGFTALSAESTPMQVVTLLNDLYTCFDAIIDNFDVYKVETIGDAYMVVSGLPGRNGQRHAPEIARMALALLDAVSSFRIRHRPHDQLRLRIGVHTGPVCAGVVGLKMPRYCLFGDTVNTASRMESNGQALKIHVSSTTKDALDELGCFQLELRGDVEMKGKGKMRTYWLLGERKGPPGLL
Method in brief: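 Antagonist mode: compounds (LOPAC1280, seven 1:5 dilutions) added 30 min before 1 nM hNppC stimulation of hNpr2-HEK293 cGMP-sensor cells; luminescence read before and 20 min after agonist at ambient temperature.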

[6] = NS1 protein of Zika virus - qHTS assay to identify small molecule inhibitors in human HEK 293 cells (AID 1347053); further: nearly all actives have a fitted effect of over 55% in size; further: potency means the concentration at half of the fitted maximal effect
Method in brief: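 In this cell-based screen, HEK 293 cultures received compound for one hour before Zika MR766 at MOI = 0.5. NS1 was quantified 24 hours later by TR-FRET, normalized to virus-free wells and infected wells.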

[7] = biological target: T1, Tyrosine-protein phosphatase non-receptor type substrate 1 (Homo sapiens) + Leukocyte surface antigen CD47 (Homo sapiens) (UniProt P78324+Q08722); test: CD47-SIRPalpha protein protein interaction - LANCE assay qHTS validation (AID 1347057; active means well fitted curve in the direction sought with a large enough effect in the signal ratio, with a control signal flat, not every such curve was filed as active; the % refers to the signal ratio)
T1 sequence (P78324 whole entry, looked up, the tested form may be a part): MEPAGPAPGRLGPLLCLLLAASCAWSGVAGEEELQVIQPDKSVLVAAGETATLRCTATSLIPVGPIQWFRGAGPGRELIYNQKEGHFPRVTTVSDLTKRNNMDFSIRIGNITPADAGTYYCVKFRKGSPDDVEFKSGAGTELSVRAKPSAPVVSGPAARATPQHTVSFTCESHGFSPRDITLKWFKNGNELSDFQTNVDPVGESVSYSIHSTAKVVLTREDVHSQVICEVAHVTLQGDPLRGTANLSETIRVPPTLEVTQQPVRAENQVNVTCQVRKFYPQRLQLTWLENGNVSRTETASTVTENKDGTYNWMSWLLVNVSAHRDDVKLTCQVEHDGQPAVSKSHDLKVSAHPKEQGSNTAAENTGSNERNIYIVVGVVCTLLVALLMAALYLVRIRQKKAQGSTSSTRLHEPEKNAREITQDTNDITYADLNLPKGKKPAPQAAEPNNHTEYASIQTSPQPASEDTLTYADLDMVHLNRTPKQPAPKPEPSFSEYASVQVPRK
T1 sequence (Q08722 whole entry, looked up, the tested form may be a part): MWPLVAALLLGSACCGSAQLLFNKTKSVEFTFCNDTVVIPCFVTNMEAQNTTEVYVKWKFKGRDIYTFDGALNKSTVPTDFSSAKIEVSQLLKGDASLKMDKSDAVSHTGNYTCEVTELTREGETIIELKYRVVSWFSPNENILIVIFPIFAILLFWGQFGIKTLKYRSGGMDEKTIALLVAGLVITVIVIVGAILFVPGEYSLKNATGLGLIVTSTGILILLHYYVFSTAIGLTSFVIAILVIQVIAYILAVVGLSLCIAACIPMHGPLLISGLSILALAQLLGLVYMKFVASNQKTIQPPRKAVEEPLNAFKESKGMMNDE
Method in brief: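 Inhibition of soluble CD47/SIRPalpha ectodomain association by titrated compounds, measured as 665/615 nm time-resolved FRET ratio after sequential 30 min room-temperature incubations.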

[8] = biological target: T1, Tyrosine-protein phosphatase non-receptor type substrate 1 (Homo sapiens) + Leukocyte surface antigen CD47 (Homo sapiens); test: CD47-SIRPalpha protein protein interaction - HTRF assay qHTS validation (AID 1347058; active means well fitted curve in the direction sought with a large enough effect in the signal ratio, not every such curve was filed as active; the % refers to the signal ratio)
Method in brief: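 Soluble extracellular domains (6His-CD47, Avi-tag-biotinylated SIRPalpha) in PBS pH 7.4 with 0.05% IGEPAL CA-630. Compounds were preincubated 30 min at RT with CD47 and anti-His-Eu, then SIRPalpha and SAV-XL665 were added. TR-FRET 665/615 ratio.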

[9] = biological target: T1, Tyrosine-protein phosphatase non-receptor type substrate 1 (Homo sapiens) + Leukocyte surface antigen CD47 (Homo sapiens); test: CD47-SIRPalpha protein protein interaction - Alpha assay qHTS validation (AID 1347059);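 further: bead proximity luminescence from CD47 binding SIRPalpha after compound preincubation with SIRPalpha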
Method in brief: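 AlphaScreen signal between CD47-His (12.5 nM) and biotin-SIRPalpha (25 nM) soluble extracellular domains, bead-captured via Ni-NTA and streptavidin. Compounds, in 7-point titrations, met SIRPalpha 30 min before CD47; PBS pH 7.4 with 0.05% IGEPAL.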

[10] = biological target: Parathyroid hormone/parathyroid hormone-related peptide receptor (Homo sapiens) (UniProt Q03431); test: qHTS for PTHR1 Agonists: Optimization Screen against the NCGC LOPAC library (AID 1347079);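 further: GloSensor cAMP luminescence in HEK-293 GP2 cells expressing human PTHR1 with IBMX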
Chain of Parathyroid hormone/parathyroid hormone-related peptide receptor (Homo sapiens) (Q03431 whole entry, looked up): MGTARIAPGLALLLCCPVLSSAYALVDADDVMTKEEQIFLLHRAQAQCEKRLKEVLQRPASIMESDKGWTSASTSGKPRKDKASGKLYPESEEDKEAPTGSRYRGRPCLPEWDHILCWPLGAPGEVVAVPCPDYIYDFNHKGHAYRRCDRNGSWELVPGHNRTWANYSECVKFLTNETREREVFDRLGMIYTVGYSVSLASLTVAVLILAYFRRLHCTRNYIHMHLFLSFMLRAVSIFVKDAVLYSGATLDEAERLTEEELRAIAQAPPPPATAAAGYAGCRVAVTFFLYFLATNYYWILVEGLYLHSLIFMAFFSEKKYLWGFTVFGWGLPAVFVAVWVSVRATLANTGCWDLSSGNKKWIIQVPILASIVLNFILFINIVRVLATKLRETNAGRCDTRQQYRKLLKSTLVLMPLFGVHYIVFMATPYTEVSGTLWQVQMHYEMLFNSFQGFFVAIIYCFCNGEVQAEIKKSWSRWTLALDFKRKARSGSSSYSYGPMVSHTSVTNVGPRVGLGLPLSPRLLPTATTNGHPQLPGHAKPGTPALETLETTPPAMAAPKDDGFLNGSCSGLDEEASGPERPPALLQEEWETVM
Method in brief: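 HEK-293 GP2 cells, PTHR1 + GloSensor cAMP; 3000 cells/well, o/n. Luciferin + IBMX 0.5mM each (stock), 1 hr 37C. Cpd titration, 1 hr 37C. Lum after 15 min RT. Ctrl M-PTH(1-15) top 10uM.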

[11] = qHTS of pediatric cancer cell lines to identify multiple opportunities for drug repurposing: Primary screen for TC32 cells (AID 1347089); further: nearly all actives have a fitted effect of over 60% in size; further: potency means the concentration at half of the fitted maximal effect
Method in brief: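 In the primary qHTS, MIPE compounds were tested at 11 concentrations (0.78 nM to 46 µM) and NPC compounds at 8 (0.59 nM to 46 µM) on TC32 cells for 48 h. CellTiter-Glo luminescence gave viability.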

[12] = qHTS of pediatric cancer cell lines to identify multiple opportunities for drug repurposing: Primary screen for SJ-GBM2 cells (AID 1347091); further: potency means the concentration at half of the fitted maximal effect
Method in brief: (§1)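 Cell viability, CellTiter-Glo luminescence; 500-1,000 cells/well, 8- or 11-point titration, 48 h compound exposure at 37 degrees C, 5% CO2. Controls: DMSO neutral, bortezomib 2.3 µM final as positive.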

[13] = qHTS of pediatric cancer cell lines to identify multiple opportunities for drug repurposing: Primary screen for A673 cells (AID 1347092); further: nearly all actives have a fitted effect of over 45% in size; further: potency means the concentration at half of the fitted maximal effect
Method in brief: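 48 h compound exposure, A673, 500-1,000 cells/well, 37 degrees C/5% CO2. MIPE: 11-point, 0.78 nM-46 µM; NPC: 8-point, 0.59 nM-46 µM (final). Readout CellTiter-Glo luminescence after 15 min RT.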

[14] = qHTS of pediatric cancer cell lines to identify multiple opportunities for drug repurposing: Primary screen for BT-37 cells (AID 1347094); further: potency means the concentration at half of the fitted maximal effect
Method in brief: (§2)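 Readout: CellTiter-Glo luminescence, 48 h treatment. Controls DMSO (neutral) and bortezomib 2.3 µM final (positive). Potency and efficacy taken from primary-screen concentration-response curves.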

[15] = qHTS of pediatric cancer cell lines to identify multiple opportunities for drug repurposing: Primary screen for NB-EBc1 cells (AID 1347095); further: potency means the concentration at half of the fitted maximal effect
Method in brief: as §2

[16] = qHTS of pediatric cancer cell lines to identify multiple opportunities for drug repurposing: Primary screen for SK-N-MC cells (AID 1347093); further: potency means the concentration at half of the fitted maximal effect
Method in brief: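 Metabolically active cells were quantified by ATP-dependent luminescence (CellTiter-Glo, 15 min at room temperature) following 48 h treatment. Cells had been plated at 500-1,000 per well and settled for 5 h beforehand.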

[17] = qHTS of pediatric cancer cell lines to identify multiple opportunities for drug repurposing: Primary screen for DAOY cells (AID 1347090); further: nearly all actives have a fitted effect of over 55% in size; further: potency means the concentration at half of the fitted maximal effect
Method in brief: as §1

[18] = Identifying Small Molecule Inhibitors of Pancreatic Cancer Stem Cells (SN12C, Spheroid) (AID 1259360); details: Potency: SN12C spheroid viability; further: potency means the concentration at half of the fitted maximal effect
Method in brief: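 Endpoint: ATP-based luminescence, 48 h drug exposure. Bortezomib at 9.2 uM final as full-kill control; DMSO vehicle as negative control; activity normalized between vehicle and cell-free wells.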

[19] = Identifying Small Molecule Inhibitors of Pancreatic Cancer Stem Cells (Panc1, Adherent) (AID 1259362); details: viability; further: potency means the concentration at half of the fitted maximal effect
Method in brief: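 Cytotoxicity read by CellTiter-Glo luminescence after 48 h compound exposure at 37C; percent activity scaled between DMSO-treated cells and cell-free wells. Spheroid formats used cells pre-formed 14 days in stem cell media on hydrogel.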

[20] = Identifying Small Molecule Inhibitors of Pancreatic Cancer Stem Cells (A278, Adherent) (AID 1259361); further: nearly all actives have a fitted effect of over 35% in size
Method in brief: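 Pre-formed 14-day tumor spheroids or adherent cells dosed and incubated 48 h, 37C, 5% CO2. Viability assessed by CellTiter-Glo.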

NC(=O)c1cccc(N)c1
inactive: outcome [1] | Potency [2] | Potency [3] | Potency [4] | Potency [5] | Potency [6] | outcome [7] | outcome [8] | outcome [9] | outcome [10] | Potency [11] | Potency [12] | Potency [13] | Potency [14] | Potency [15]

COc1ccc(-c2ccc3cc(C(=O)O)ccc3c2)cc1C12CC3CC(CC(C3)C1)C2
active: Potency [12] 1.87 µM | Potency [16] 668 nM and 1.05 µM | Potency [15] 2.35 µM
13 µM (active) and inactive: Potency [2]
inactive: outcome [1] | Potency [6] | Potency [11] | Potency [13] | Potency [14]

COC(c1ccccc1)(c1ccccc1)[C@H](Oc1nc(C)cc(C)n1)C(=O)O
inactive: outcome [1] | Potency [2] | Potency [6] | Potency [11] | Potency [12] | Potency [13] | Potency [16] | Potency [14] | Potency [15]

CCC(=O)O[C@]1(C(=O)SCF)[C@H](C)C[C@H]2[C@@H]3C[C@H](F)C4=CC(=O)C=C[C@]4(C)[C@@]3(F)[C@@H](O)C[C@@]21C
inactive: outcome [1] | Potency [2] | Potency [6] | Potency [11] | Potency [17] | Potency [12] | Potency [16] | Potency [14]

Cc1cccc(N(C)C(=S)Oc2ccc3ccccc3c2)c1
inactive: outcome [1] | Potency [2] | Potency [6] | Potency [11] | Potency [17] | Potency [13] | Potency [14]

OCc1ccc(-c2nn(Cc3ccccc3)c3ccccc23)o1
inactive: outcome [1] | Potency [3] | Potency [4] | Potency [6] | outcome [7] | outcome [8] | outcome [9] | outcome [10] | Potency [17] | Potency [12] | Potency [14] | Potency [15]

NC1(c2ccc(-c3nc4ccn5c(=O)[nH]nc5c4cc3-c3ccccc3)cc2)CCC1
active: Potency [18] 23.5 µM | Potency [19] 20.9 µM | Potency [6] 9.35 µM | Potency [17] 18.7 µM | Potency [12] 5.26 µM and 13.3 µM | Potency [13] 14.8 µM and 21.1 µM | Potency [16] 332 nM and 266 nM | Potency [14] 6.85 µM | Potency [15] 2.35 µM and 11.9 µM

O=NN(CCCl)C(=O)NC1CCCCC1
inactive: outcome [1] | Potency [6] | Potency [11] | Potency [17] | Potency [12] | Potency [13] | Potency [16] | Potency [14] | Potency [15]

COc1cc2nc(N3CCCN(C)CC3)nc(NC3CCN(Cc4ccccc4)CC3)c2cc1OC
active: Potency [19] 2.35 µM | Potency [2] 9.35 µM | Potency [17] 18.7 µM | Potency [12] 14.8 µM | Potency [13] 3.72 µM | Potency [16] 6.62 µM | Potency [14] 13.7 µM | Potency [15] 23.5 µM
inactive: Potency [3] | Potency [4] | outcome [7] | outcome [8] | outcome [9] | outcome [10]

O=S(=O)(c1cccc2cnccc12)N1CCCNCC1
inactive: outcome [1] | Potency [2] | Potency [6] | Potency [17] | Potency [12] | Potency [16] | Potency [14]
active: Potency [13] 18.7 µM

NS(=O)(=O)c1cc2c(cc1Cl)NC(C(Cl)Cl)NS2(=O)=O (centres undefined)
inactive: outcome [1] | Potency [2] | Potency [6] | Potency [11] | Potency [17] | Potency [12] | Potency [13] | Potency [16] | Potency [14] | Potency [15]

CNC1CCCN(c2c(F)cc3c(=O)c(C(=O)O)cn(C4CC4)c3c2OC)C1 (centres undefined)
inactive: outcome [1] | Potency [6] | Potency [11] | Potency [17] | Potency [12] | Potency [16] | Potency [14] | Potency [15]

CC1=C(C(=O)O)N2C(=O)[C@@H](NC(=O)C(N)c3ccccc3)[C@H]2SC1 (some centres undefined)
inactive: outcome [1] | Potency [2] | Potency [3] | Potency [4] | Potency [5] | Potency [6] | outcome [7] | outcome [9] | outcome [10] | Potency [12] | Potency [13] | Potency [14] | Potency [15]

CNC(=O)c1cc(Oc2ccc(NC(=O)Nc3ccc(Cl)c(C(F)(F)F)c3)cc2)ccn1
active: Potency [18] 18.7 µM | IC50 (viability decrease) [20] 18.7 µM | Potency [2] 11.8 µM and 8.2 µM and 6.51 µM | Potency [17] 11.8 µM | Potency [12] 8.33 µM | Potency [13] 2.96 µM | Potency [16] 3.32 µM | Potency [14] 21.7 µM | Potency [15] 5.26 µM
inactive: Potency [6]

COc1cc2c(Nc3ccc(Br)cc3F)ncnc2cc1OCC1CCN(C)CC1
inactive: Potency [2] | Potency [6] | Potency [11] | Potency [12] | Potency [15]
active: IC50 (viability decrease) [20] 18.7 µM

COc1cc([C@@H]2c3cc4c(cc3[C@H](O)[C@H]3COC(=O)[C@H]23)OCO4)cc(OC)c1OC
active: IC50 (viability decrease) [20] 0.0148 µM | Potency [2] 130 nM and 11.8 nM | Potency [11] 167 nM and 5.2 nM | Potency [17] 0.0335 µM | Potency [12] 23.7 nM and 1 nM | Potency [13] 84.1 nM and 1 nM | Potency [16] 53.1 nM and 1 nM | Potency [14] 69.2 nM and 1 nM
inactive: Potency [6]

Cc1c(-c2ccc(O)cc2)n(Cc2ccc(OCCN3CCCCCC3)cc2)c2ccc(O)cc12
inactive: Potency [18] | Potency [6] | Potency [11] | Potency [12] | Potency [13] | Potency [14]

CCOCC(O)COc1ccc(NC(=O)CC[S+](C)C)cc1 (centres undefined)
inactive: outcome [1] | Potency [6] | Potency [12] | Potency [13] | Potency [16] | Potency [14] | Potency [15]

CC(=O)[C@H]1CC[C@H]2[C@@H]3CCC4=CC(=O)CC[C@]4(C)[C@H]3CC[C@]12C
active: Potency [2] 11.8 µM | Potency [13] 1.18 µM | Potency [16] 0.526 µM
inactive: Potency [5] | Potency [6] | outcome [7] | outcome [8] | outcome [9] | outcome [10] | Potency [11]
